Screens deposited in PubChem by University of Kansas High Throughput Screening Laboratory.
Pf apPOL inh – Pf-apPOL DNA polymerase inhibition | Recombinant Pf-apPOL, molecular beacon fluorescence, 1.5 h | inhibition, % at 10 µM | 0.25% of 210,000 active | AID 1794808
mHTT CaM bind – disrupts binding of mutant huntingtin to calmodulin. AlphaScreen His-mHTT/GST-CaM binding, luminescence. AID 1671202. 3.6% of 190,000 active. inhibition, % at 15 µM;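 also: 0% = both proteins with DMSO and 100% = one protein alone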
The depositor's hits bear a star; . = no result shown; ! = a repeat was not active. This excerpt belongs to a sample that is enriched for hits. Rule as the data show it: active = inhibition above about 50%; inactive = the rest.

SMILES | Pf apPOL inh | mHTT CaM bind
COc1ccccc1CNC(=O)CN(C)S(=O)(=O)c1ccc2[nH]c3c(c2c1)CCCC3 | -2.0 | 57.8*
Cn1c(=O)c(N2CCN(C(=O)Cc3ccc(Cl)cc3)CC2)nc2ccncc21 | -3.0 | 11.1
c1ccc2c(N3CCOCC3)nc(-c3ccncc3)nc2c1 | 1.4 | 61.0*!
COc1ccc(OC)c(/C=C2N=C(/C=C/c3ccccc3OC)OC/2=O)c1 | -4.1 | 4.0
CCn1c(C2CCN(S(=O)(=O)c3ccc4c(c3)CCCC4)C2)nc2ccncc21 (stereo not given) | 10.8 | 92.6*
COc1cc(C2C3=C(CCCC3=O)N(C)C3=C2C(=O)CCC3)cc(Cl)c1O | -9.9 | 6.0
Cc1cccc(NCc2ccc3c(c2)OCO3)c1 | 6.6 | 38.6
CCCCNC(=O)C1c2cc(OC)c(OC)cc2C(=O)N(C)C1c1cccnc1 (stereo not given) | -4.2 | -3.0
COc1ccc(OC)c(NC(=O)c2c(Cl)nc(Cl)c(Cl)c2Cl)c1 | -17.7 | 9.0
Cc1cccc(CN2CCCn3nc(C(=O)NCCN4CCCCC4)cc3C2=O)c1 | -3.1 | -6.4
O=C(NCCN1CCC(Cc2ccccc2)CC1)c1ccc2c(c1)NC(=O)C1CCCCN21 (stereo not given) | 1.7 | 97.3*
CC(C)(C)NS(=O)(=O)c1ccc(C(C)(C)C)cc1 | -2.9 | -12.6
O=C1C(=O)N(Cc2ccccc2)c2ccc(Br)cc21 | 5.0 | 48.0
COc1ccc(CNc2ccccc2SC)cc1Br | 1.0 | -31.4
COc1ccc(-c2cc3n(n2)CCCN(Cc2ccccc2C)C3)cc1OC | 1.5 | 72.8*
Cc1ccccc1CSCc1ccc(C(=O)O)o1 | -6.5 | 5.0
O=C(O)c1cccc(Nc2nc(-c3ccccc3)cs2)c1 | 1.2 | 15.8
Cc1cc(C)n(-c2nc(C)nc(N)n2)n1 | 6.8 | 1.0
O=C(CC1COc2ccccc2NC1=O)Nc1cccc2ccccc12 (stereo not given) | -79.8 | 68.9*
COc1cccc(CCC(=O)N2CCC3(CC2)Nc2cccnc2NC3=NC2CCCC2)c1 | -4.8 | 25.6
O=C(Nc1ccc(Oc2ccc(Cl)cc2)cc1)c1cncc(Br)c1 | -3.9 | 4.0
CC1CCCCC1NC(=O)c1ccc([N+](=O)[O-])cc1 (stereo not given) | 1.9 | -2.1
COc1ccc(-c2c3c(=O)n(C)c(=O)n(C)c3cn2-c2cccc(C)c2)cc1 | 29.7 | 34.0
COc1cccc(CNC(=O)C2CCN(c3cc(N4CCSCC4)ncn3)CC2)c1 | -3.4 | -1.1
Nc1nc(-c2ccccc2)cc(=S)s1 | . | 51.3*
SMILES | Pf apPOL inh | mHTT CaM bind
CCCCOC(=O)CC1NCCNC1=O (stereo not given) | . | -8.6
COc1ccc([C@H]2C=C3CNS(=O)(=O)[C@H]3C[C@H]2OC(=O)c2ccc(Cl)cc2)cc1 | -6.1 | 60.2*
COc1ccc2[nH]cc(CN3CCC(C(=O)NC(C)c4ccc(F)cc4)CC3)c2c1 (stereo not given) | 1.4 | 68.0*
O=[N+]([O-])c1cc(-c2cnc3ccccc3n2)ccc1N1CCCCCC1 | -1.1 | 17.0
CSc1cccc(NC(=O)N2CC3CC2CC3NS(=O)(=O)c2ccccc2)c1 (stereo not given) | -5.6 | 5.3
CCC(Sc1nnc2c(n1)[nH]c1ccccc12)C(=O)Nc1cccc(C(C)=O)c1 (stereo not given) | 1.1 | 64.8*!
CC1=CC(=O)C(C(C)C)=CC1=NS(=O)(=O)c1ccc([N+](=O)[O-])cc1 | -6.4 | 50.0
COc1ccc(-c2csc3c(=O)n(C(C)C)cnc23)cc1 | -5.0 | -3.4
Cc1cccc(-n2c(O)c(C=Nc3nn[nH]n3)c(=O)[nH]c2=O)c1 | -0.1 | 4.0
O=C(/C=C/c1ccccc1)Nc1c(-c2ccccc2)nc2ccccn12 | -6.6 | 61.0*
Oc1cccc2ccc(/C=C/c3ccc(F)cc3)nc12 | -2.9 | 34.4
CCN1C(=O)C2(SCCN2C(=O)c2cccc(OC)c2)c2cc(F)ccc21 (stereo not given) | -0.9 | 42.8
COc1ccc(Cl)cc1NC(=O)N1CCC2(CC1)Nc1cc(F)ccc1-n1cccc12 | -2.1 | 54.5*
Nc1ccc(S(=O)(=O)Nc2cccc3cccnc23)cc1 | -2.0 | 57.0*
COc1cc(OC)cc(C2=Cc3ccccc3C(CC(C)=O)N2c2ccc(-c3cncnc3)cc2)c1 (stereo not given) | -3.1 | 50.1*
COc1cccc(C2=CC(c3ccc(OC)cc3OC)n3ncnc3N2)c1 (stereo not given) | -9.4 | 22.0
CN1CCC2(CC1)Oc1ccc(Cl)cc1C1CC(c3ccc(Cl)cc3)=NN12 (stereo not given) | . | 24.0
Cc1ccc(C(=O)Nc2ccncc2)cc1Cl | -6.5 | 0.2
O=C1NC(=O)/C(=C\c2ccccc2OCc2ccccc2Cl)S1 | -2.3 | 37.0
Cc1c(C(=O)NC2CCCC2)oc2ccc(S(=O)(=O)N3CCC(C)CC3)cc12 | -4.7 | -3.0
O=C1NC(=O)/C(=C\c2cc(Br)c(Sc3ccc(Cl)cc3)o2)N1 | -3.2 | 26.0
CC1CCN(C(=O)C2=NN(C)c3ccccc3S2(=O)=O)CC1 | 1.3 | -8.1
COc1ccc(C2C3=C(CCCC3=O)NC3=C2C(=O)c2ccccc23)cc1 (stereo not given) | -1.9 | 61.0*
Cc1ccc(-n2nnc(-c3noc(C)n3)c2C)cc1 | -0.9 | -8.3
O=C(Cc1cccc2ccccc12)Nc1ccc(CC(=O)N2CCC(O)CC2)cc1 | -5.5 | 1.1
SMILES | Pf apPOL inh | mHTT CaM bind
O=c1c2ccccc2nc(SCc2c(F)cccc2Cl)n1-c1ccc(Cl)c(Cl)c1 | -7.5 | .
N#CC1=C(N)OC2=C(C(=O)CCC2)C1c1cc([N+](=O)[O-])cs1 (stereo not given) | -9.1 | 1.0
CN(CCCNC(=O)C1CCCN(c2ccc(N3CCOCC3)nn2)C1)c1ccccc1 (stereo not given) | -4.6 | 54.7*
CCCCCn1c(SCc2ncc(C(F)(F)F)cc2Cl)n[nH]c1=O | -5.8 | .
CCC(=O)N1CCN(c2cc(C)ccc2C)C(=O)C1C (stereo not given) | -1.4 | -2.8
CCOC(=O)C1CCN(C(=O)c2csc(Nc3ccc(S(C)(=O)=O)cc3)n2)CC1 | -5.8 | -5.3
COc1cccc(C2CC(c3cccc(C)c3)=NN2C(=O)CN2CCCC2)c1 (stereo not given) | 6.0 | 100.3*
CCc1ccc(C2C(C#N)=C(N)N(c3ccccc3)C3=C2C(=O)CC(C)(C)C3)s1 (stereo not given) | -7.8 | 50.0*
Cc1cccc(N2CCN(C(=O)C3CCCN(c4cnn(C)c(=O)c4)C3)CC2)c1C (stereo not given) | -4.4 | 34.0
COc1cc(OC)c(OC)cc1/C=C1\Cc2ccccc2C1=O | -5.4 | 0.0
CCCC(=O)NC(c1ccccc1)c1cc(Cl)c2cccnc2c1O (stereo not given) | 0.4 | 18.0
CCOc1ccccc1NC(=O)c1c(NCc2ccccn2)sc2c1CCCC2 | -26.7 | 30.0
N#CC1=C(N)NC(SCC(=O)Nc2ccc(Br)cc2)=C(C#N)C12CCCCC2 | -8.5 | 83.3*
COc1ccc(CN2CCc3nc(Nc4ccc5c(c4)OCCO5)ncc3C2)cc1OC | 1.0 | 36.6
O=C1CC(c2ccco2)CC2=C1C(c1ccccc1)C1=C(N2)c2ccccc2C1=O (stereo not given) | -7.0 | 28.0
COc1cc2c(cc1N)OCO2 | . | 54.3*
CC(=O)NC(c1ccccc1)c1cc(Cl)c2cccnc2c1O (stereo not given) | 1.2 | 100.0*
O=C(c1ccc(C(F)(F)F)cc1)N1CCC(n2c(-c3ccoc3)nc3cccnc32)C1 (stereo not given) | 2.9 | 86.1*
Cc1cc(C)c(S(=O)(=O)N2CCC(c3noc(-c4ccccc4)n3)CC2)c(C)c1 | -1.7 | 100.3*
c1ccc(CCN2CCc3nc(N4CCN(c5ccccn5)CC4)ncc3C2)cc1 | 0.6 | 60.0*
O=C(Nc1cc(Cl)cc(Cl)c1)c1cc(S(=O)(=O)NCCc2ccccc2)ccc1F | -7.9 | 49.0
CCN(CC(O)COc1ccc(Cl)cc1Cl)C1CCCCC1 (stereo not given) | -10.2 | 7.3
